We go through 15 compounds from PubChem BioAssay.

Assay [1] deals with Cell division control protein 42 homolog (Homo sapiens) (UniProt P60953). As to the kind of experiment: activated mutant Cdc42 GTP-binding inhibitors, dose response, biochemical, multiplex bead flow cytometry, Bodipy-FL-GTP (AID 1333). A general note: A flow cytometer gives signals particle by particle.
Assay [2] has the same target. As to the kind of experiment: wildtype Cdc42 GTP-binding inhibitors, dose response, biochemical, multiplex bead flow cytometry, Bodipy-FL-GTP (AID 1334;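 active = fitted half-maximal concentration within the tested range, moderate curve steepness, significant signal drop, and little compound fluorescence or bead-linkage interference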). Particulars: bead-based flow cytometry, Bodipy-FL-GTP binding to GST-Cdc42; at 100 µM (top of the series) unless noted.
Assay [3] addresses GTPase HRas (Homo sapiens) (UniProt P01112). As to the kind of experiment: inhibitors of GTP binding to wildtype Ras, dose response, biochemical, multiplex bead flow cytometry (AID 1335;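 active = fitted half-maximal concentration within 10 nM to 100 µM, steepness 0.5 to 2, significant signal drop, low assay interference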). As to conditions: bead-based flow cytometry, Bodipy-GTP binding to GST-Ras; at 100 µM (top of the series) unless noted.
Assay [4] concerns Ras-related protein Rab-7a (dog), GTP binding. The assay can be described thus: Rab7 GTP binding inhibitors, potency, dose response, biochemical, wildtype, multiplex bead flow cytometry (AID 1336; call rule not given here).
In assay [5] the target is Ras-related C3 botulinum toxin substrate 1 (Homo sapiens) (UniProt P63000). The assay can be described thus: wildtype Rac1 GTP binding inhibitors, dose response, biochemical, multiplex bead flow cytometry (AID 1340;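 active = dose curve with midpoint inside tested range, moderate steepness, plateau gap beyond fit error, low compound glow and bead-link interference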). As to conditions: GST-Rac1 beads, Bodipy-FL-GTP binding; at 100 µM (top of the series) unless noted.
The target of assay [6] is GTPase HRas (Homo sapiens) (UniProt P01112). The assay can be described thus: activated Ras mutant GTP binding inhibitors, dose response, biochemical, multiplex bead flow cytometry (AID 1341;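 active = dose-response curve with midpoint inside the tested range, moderate steepness, significant amplitude and little compound fluorescence or bead-attachment interference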;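 also: GST-tagged constitutively activated Ras mutant immobilized on beads and multiplexed with other GTPases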).
GTPase HRas (Homo sapiens), sequence (P01112 whole entry, looked up): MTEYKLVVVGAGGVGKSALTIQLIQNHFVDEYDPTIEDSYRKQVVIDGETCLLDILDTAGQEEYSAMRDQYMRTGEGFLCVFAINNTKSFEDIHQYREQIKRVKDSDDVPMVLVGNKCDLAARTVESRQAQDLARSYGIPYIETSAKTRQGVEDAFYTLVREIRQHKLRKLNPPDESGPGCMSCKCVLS

For part of these data: Measured potencies and affinities stand elsewhere. Calls of active or inactive are those of the source.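 The calls were made as follows, unless noted: active = fitted half-maximal concentration within the tested dose range, moderate curve steepness, a statistically real signal drop, and little compound fluorescence or tag-binding interference; inactive = the rest.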

Cell division control protein 42 homolog (Homo sapiens), sequence (P60953 whole entry, looked up): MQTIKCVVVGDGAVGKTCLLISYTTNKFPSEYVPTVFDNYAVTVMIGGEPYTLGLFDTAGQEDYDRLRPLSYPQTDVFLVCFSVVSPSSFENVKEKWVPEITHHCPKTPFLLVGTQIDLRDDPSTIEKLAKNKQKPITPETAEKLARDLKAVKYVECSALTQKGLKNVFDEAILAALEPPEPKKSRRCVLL

As for `CN(/N=C/c1cccnc1)C1=NS(=O)(=O)c2ccccc21`, the compound was classed as inactive in assay [1], in assay [4] and in assay [6]. The compound also returned a fluorescence, percent of control (lower = inhibition) in assay [2] of 36.2%. Moreover, the GTP binding, percent of control in assay [3] came to 50.7%. Further, in assay [5], the GTP binding signal, raw median fluorescence (lower = inhibition) (MCF (arbitrary fluorescence units)) came out at 137.

Regarding `NC1=NC(=O)/C(=C\c2ccc(O)c([N+](=O)[O-])c2)S1`, the compound was called inactive in assay [1], in assay [4] and in assay [6]. The fluorescence, percent of control (lower = inhibition) in assay [2] was determined as 26.8%. The same compound showed a GTP binding, percent of control in assay [3] of 58.3%. The GTP binding signal, raw median fluorescence (lower = inhibition) (MCF (arbitrary fluorescence units)) in assay [5] was determined as 116.

Regarding `O=S(=O)(Nc1cccc(-c2cn3cccnc3n2)c1)c1ccccc1`, the compound was classed as inactive in assay [1], in assay [4] and in assay [6]. This compound gave a fluorescence, percent of control (lower = inhibition) in assay [2] of 34.9%. For the same compound, in assay [3], the GTP binding, percent of control came out at 48.7%. The compound further yielded a GTP binding signal, raw median fluorescence (lower = inhibition) (MCF (arbitrary fluorescence units)) in assay [5] of 114.

As for `Cc1ccccc1COc1c(C)cccc1C(=O)O`, the compound was called inactive in assay [1], in assay [4] and in assay [6]. For the same compound, in assay [2], the fluorescence, percent of control (lower = inhibition) is 59.9%. Besides, the GTP binding, percent of control in assay [3] was 209%. For the same compound, the GTP binding signal, raw median fluorescence (lower = inhibition) (MCF (arbitrary fluorescence units)) in assay [5] turned out to be 56.3.

For `Cc1c(Cl)cccc1NS(=O)(=O)c1ccc2c(c1)C1C=CCC1C(c1ccc(C(=O)O)cc1)N2` (stereo not given), the compound was classed as inactive in assay [1], in assay [4] and in assay [6]. In assay [2], this compound gave a fluorescence, percent of control (lower = inhibition) of 22.3%. In assay [3], the GTP binding, percent of control was 72.9%. Moreover, in assay [5], the GTP binding signal, raw median fluorescence (lower = inhibition) (MCF (arbitrary fluorescence units)) was 222.

Consider `O=C(Nc1cccc2ccccc12)c1cnccn1`, for which the compound was called inactive in assay [1], in assay [4] and in assay [6]. In assay [2], the fluorescence, percent of control (lower = inhibition) came to 85.4%. The same compound displayed a GTP binding, percent of control in assay [3] of 156%. Besides, in assay [5], the GTP binding signal, raw median fluorescence (lower = inhibition) (MCF (arbitrary fluorescence units)) came out at 181.

As for `CCOc1ccccc1NC(=O)CSc1ccc2nnc(-c3cccnc3)n2n1`, the outcome in assay [1], in assay [4] and in assay [6] was inactive. Besides, in assay [2], the fluorescence, percent of control (lower = inhibition) is 29.2%. Also, in assay [3], the GTP binding, percent of control was 65.1%. For the same compound, the GTP binding signal, raw median fluorescence (lower = inhibition) (MCF (arbitrary fluorescence units)) in assay [5] was 136.

Regarding `Cc1cc(NC(=O)c2cccc(C(=O)Nc3cc(C)on3)n2)no1`, the compound was classed as inactive in assay [1], in assay [4] and in assay [6]. The compound further gave a fluorescence, percent of control (lower = inhibition) in assay [2] of 40%. The GTP binding, percent of control in assay [3] was found to be 86.3%. In assay [5], this compound came in with a GTP binding signal, raw median fluorescence (lower = inhibition) (MCF (arbitrary fluorescence units)) of 296.

Consider `O=C(NNc1nc(-c2ccccc2)c2cc(Br)ccc2n1)c1ccc(S(=O)(=O)N2CCOCC2)cc1`, for which the outcome in assay [1], in assay [4] and in assay [6] was inactive. The same compound gave a fluorescence, percent of control (lower = inhibition) in assay [2] of 40.3%. The GTP binding, percent of control in assay [3] stood at 53.5%. This compound returned a GTP binding signal, raw median fluorescence (lower = inhibition) (MCF (arbitrary fluorescence units)) in assay [5] of 124.

`CCN(CC)c1ccc2c(c1)oc(=O)c1c(Cl)cc(=O)oc12`: the result in assay [1], in assay [4] and in assay [6] was inactive. The same compound had a fluorescence, percent of control (lower = inhibition) in assay [2] of 29%. The compound further displayed a GTP binding, percent of control in assay [3] of 72.6%. Also, the GTP binding signal, raw median fluorescence (lower = inhibition) (MCF (arbitrary fluorescence units)) in assay [5] came to 226.

For the compound `COc1ccc(/C=C2\CCCC3C2=NN(C(=O)c2scnc2C)C3c2ccc(OC)c(OC)c2)cc1OC` (stereo not given), the outcome in assay [1], in assay [4] and in assay [6] was inactive. Also, the fluorescence, percent of control (lower = inhibition) in assay [2] turned out to be 76.7%. This compound displayed a GTP binding, percent of control in assay [3] of 122%. In assay [5], this compound yielded a GTP binding signal, raw median fluorescence (lower = inhibition) (MCF (arbitrary fluorescence units)) of 138.

For the compound `Cc1cccc(NCc2ccc(O)c3ncccc23)c1C`, the compound was classed as inactive in assay [1], in assay [4] and in assay [6]. This compound also returned a fluorescence, percent of control (lower = inhibition) in assay [2] of 39.8%. Besides, in assay [3], the GTP binding, percent of control is 84.4%. The GTP binding signal, raw median fluorescence (lower = inhibition) (MCF (arbitrary fluorescence units)) in assay [5] was 259.

For the compound `Cc1ccc(S(=O)(=O)c2cc3c(=O)n4ccccc4nc3n(C)c2=N)cc1`, the result in assay [1], in assay [4] and in assay [6] was inactive. In assay [2], this compound gave a fluorescence, percent of control (lower = inhibition) of 31.2%. The same compound yielded a GTP binding, percent of control in assay [3] of 65.8%. Moreover, in assay [5], the GTP binding signal, raw median fluorescence (lower = inhibition) (MCF (arbitrary fluorescence units)) was 158.

On to `COc1ccc(CCNc2cc(=O)[nH]c(N)n2)cc1`, for which the result in assay [1], in assay [4] and in assay [6] was inactive. Moreover, in assay [2], the fluorescence, percent of control (lower = inhibition) was 34.1%. In assay [3], this compound showed a GTP binding, percent of control of 48.2%. In addition, the GTP binding signal, raw median fluorescence (lower = inhibition) (MCF (arbitrary fluorescence units)) in assay [5] was found to be 94.3.

Consider `N#Cc1ccc2ccn(CC(=O)N3CCCc4ccccc43)c2c1`, for which the result in assay [1], in assay [4] and in assay [6] was inactive. Further, the fluorescence, percent of control (lower = inhibition) in assay [2] is 40%. Besides, the GTP binding, percent of control in assay [3] was 89.5%. The compound further returned a GTP binding signal, raw median fluorescence (lower = inhibition) (MCF (arbitrary fluorescence units)) in assay [5] of 351.
